Data on 19 compounds can be found in PubChem BioAssay (Tox21).

Molecules are shown by their SMILES. Where “and” joins values, the source holds several entries; their conditions need not be identical. Equal values may be shown once. Results filed as inconclusive are left out. A call without a number means that no potency is given here. A structure can be active in one record and inactive in another. Calls of active or inactive are those of the source. Unless noted, the call rests on the fitted dose curve; in most records, active means well fitted inhibition curve with a large enough effect in the repeat runs; inconclusive means weak or mixed curves; inactive means no such curve, though single readings can be large or run the other way.

Acetylcholinesterase (Homo sapiens), sequence (P22303 whole entry, looked up): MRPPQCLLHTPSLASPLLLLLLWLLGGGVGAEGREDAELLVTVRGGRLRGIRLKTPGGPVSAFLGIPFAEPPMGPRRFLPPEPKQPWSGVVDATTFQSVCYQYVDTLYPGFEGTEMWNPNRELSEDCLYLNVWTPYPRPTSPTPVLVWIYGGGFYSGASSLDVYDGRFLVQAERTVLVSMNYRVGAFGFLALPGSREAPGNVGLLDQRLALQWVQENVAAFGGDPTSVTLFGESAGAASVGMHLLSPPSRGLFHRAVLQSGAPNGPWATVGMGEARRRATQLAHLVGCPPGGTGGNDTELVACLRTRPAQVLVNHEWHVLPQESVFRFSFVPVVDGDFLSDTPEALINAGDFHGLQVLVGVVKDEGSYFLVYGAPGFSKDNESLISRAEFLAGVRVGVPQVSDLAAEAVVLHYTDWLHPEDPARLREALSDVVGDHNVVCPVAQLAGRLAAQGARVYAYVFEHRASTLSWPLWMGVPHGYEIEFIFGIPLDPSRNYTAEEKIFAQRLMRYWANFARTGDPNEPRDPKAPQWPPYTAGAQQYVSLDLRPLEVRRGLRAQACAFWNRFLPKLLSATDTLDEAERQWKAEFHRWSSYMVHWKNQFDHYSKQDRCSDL

The target of the first assay is Acetylcholinesterase (Homo sapiens) (UniProt P22303). The assay is described as follows: Acetylcholinesterase (AChE) small molecule antagonists: enzyme-based qHTS assay with human liver microsomes (AID 1347399; calls by dose curve; further: nearly all actives have a fitted effect of over 60% in size). The following applies: Potency: qHTS inhibition; series mostly up to 115 µM. A digest of the protocol:
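Recombinant human AChE (50 mU/mL in the enzyme mix) and human liver microsomes (0.25 mg/mL final) were preincubated with compound and NADPH (0.25 mg/mL final) for 30 min at 37 C. Acetylthiocholine/DTNB was then added; thiocholine was read colorimetrically after 10 min at room temperature.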
With `C[N+](C)(C)Cc1ccccc1`, the Potency result is “inactive”. The same measure, in the same setting: to `C[C@]12CCC(=O)C=C1CC[C@@H]1[C@@H]2CC[C@]2(C)C(=O)CC[C@@H]12` belongs “inactive”; to `O=c1nc(O)n(Cl)c(=O)n1Cl`, “inactive”.

`O=C(O)c1nc(Cl)ccc1Cl`: the Potency entry is “inactive”.

`CCCCCCCCCCCC(=O)O`: the Potency result was “inactive”. As for `O=C(O)C(Cl)Cl`, the Potency entry is “inactive”. Same read-out and setting: to `CCCCCCCCCCCCOS(=O)(=O)O` belongs “inactive”; to `O=C(O)COc1ccc(Cl)cc1Cl`, “inactive”. For `COCC(=O)N(c1c(C)cccc1C)C(C)C(=O)OC` (stereo not given), the Potency entry is “inactive”. On to `COP(=O)(OC)OC=C(Cl)Cl`, for which the Potency result is “inactive”. For `Nc1ccc(-c2ccc(N)cc2)cc1`, the Potency result was “inactive”.

As to `OCCOc1ccccc1`, the Potency entry was “inactive”. On the same count and under the same terms, to `CCn1cc[n+](C)c1C` belongs “inactive”; to `O=[N+]([O-])c1ccccc1O`, “inactive”. The same measure, in the same setting: to `CNC` belongs “inactive”; to `Cc1cc(-c2ccc(N)c(C)c2)ccc1N`, “inactive”.

Another assay deals with Cytochrome P450 2D6 (Homo sapiens) (UniProt P10635). Put plainly: Cytochrome P450 Family 2 Subfamily D Member 6 (CYP2D6) small molecule antagonists: luciferase reporter qHTS assay (AID 1671196). Further: nearly all actives have a fitted effect of over 50% in size. Further: potency means the concentration at half of the fitted maximal effect. To be noted: P450-Glo CYP2D6 enzyme assay, luciferin luminescence, 1 h; series mostly up to 115 µM. The method, boiled down: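 Enzyme and proluciferin substrate were first combined with test chemical for 10 min at room temperature. Adding NADPH regeneration solution started a 1 h reaction, stopped with luciferin detection reagent and read by luminescence 20 min later.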
Cytochrome P450 2D6 (Homo sapiens), sequence (P10635 whole entry, looked up): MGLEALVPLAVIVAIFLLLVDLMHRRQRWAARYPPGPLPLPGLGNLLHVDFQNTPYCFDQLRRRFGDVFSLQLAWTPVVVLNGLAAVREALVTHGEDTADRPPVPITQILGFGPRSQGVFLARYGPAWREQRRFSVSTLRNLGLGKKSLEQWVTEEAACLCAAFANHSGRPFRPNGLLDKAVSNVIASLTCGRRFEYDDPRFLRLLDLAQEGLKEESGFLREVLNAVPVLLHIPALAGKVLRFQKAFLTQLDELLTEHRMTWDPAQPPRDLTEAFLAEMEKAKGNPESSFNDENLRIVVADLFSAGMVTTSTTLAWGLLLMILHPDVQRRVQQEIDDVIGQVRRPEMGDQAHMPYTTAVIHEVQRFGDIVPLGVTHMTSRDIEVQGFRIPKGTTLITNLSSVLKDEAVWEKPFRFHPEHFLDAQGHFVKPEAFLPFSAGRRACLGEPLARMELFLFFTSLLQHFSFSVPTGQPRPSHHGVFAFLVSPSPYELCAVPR
For orientation: A reporter such as luciferase makes a cellular process visible.
Consider `C[N+](C)(C)Cc1ccccc1`, for which the Potency is 7.93 µM (active) and inactive and 20 µM (active). Consider `C[C@]12CCC(=O)C=C1CC[C@@H]1[C@@H]2CC[C@]2(C)C(=O)CC[C@@H]12`, for which the Potency entry is “inactive”. For the compound `O=c1nc(O)n(Cl)c(=O)n1Cl`, the Potency result is “inactive and 1.26 µM (active)”. Still for that read-out and setting: to `CCCCn1cc[n+](C)c1C` belongs “inactive”. In the case of `O=C(O)c1nc(Cl)ccc1Cl`, the Potency entry was “inactive”.

`CCCCCCCCCCCC(=O)O`: the Potency result was “inactive”. Same read-out and setting: the same measure for `O=C(O)C(Cl)Cl`: 29.1 µM (active) and inactive. Same read-out and setting: the same measure for `CCCCCCCCCCCCOS(=O)(=O)O`: “inactive”.

As for `O=C(O)COc1ccc(Cl)cc1Cl`, the Potency result is “inactive and 35.6 µM (active)”. Still for that read-out and setting: the same measure for `CCCC[N+]1(C)CCCC1`: “inactive”. As for `COCC(=O)N(c1c(C)cccc1C)C(C)C(=O)OC` (stereo not given), the Potency result was “inactive”. On the same count and under the same terms, to `COP(=O)(OC)OC=C(Cl)Cl` belongs “inactive”; to `Nc1ccc(-c2ccc(N)cc2)cc1`, “inactive”; to `OCCOc1ccccc1`, “inactive”.

For the compound `CCn1cc[n+](C)c1C`, the Potency entry is “inactive”. As for `O=[N+]([O-])c1ccccc1O`, the Potency is 31.6 µM (active) and inactive. Still for that read-out and setting: to `CCC[N+]1(C)CCCC1` belongs “inactive”; to `CNC`, “inactive”. Turning to `Cc1cc(-c2ccc(N)c(C)c2)ccc1N`, the Potency was 3.21 µM (active) [middle of 4 runs].
